High-throughput results from PubChem BioAssay.
Hits are enriched below; roughly 20% of the tested compounds scored in any of these assays.
Pf growth 48h – P. falciparum growth inhibition at 48 hours (one generation); 5.9% of 310,000 active; Potency, µM (titrated, usually from 28.7 µM), inactives show top-dose activity change, negative = inhibition, actives largely listed as inhibitors; P. falciparum luciferase growth in erythrocytes, 48 h; note: potency is the fitted concentration of half-maximal effect; % is set by controls: 0 for no effect and ±100 for the full control effect
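First compound was added to culture medium, then infected red cells at 0.1% parasitemia and 2% hematocrit (final). After incubation at 37 C under 5% CO2, luciferase detection reagent was dispensed and light output recorded.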
Shiga inhibitor – Shiga toxin inhibition; inhibition, % at 38.7 µM; Vero cells, Shiga toxin protein synthesis inhibition reporter; 9.2% of 290,000 active; in the data active = inhibition mostly above about 28%, no sharp cut-off; inactive = mostly below about 43%; note: 0% is about no effect
CHX counter – counter-screen for Shiga toxin inhibitors: cycloheximide protein synthesis inhibition; 12% of 300,000 active; max response, %; AID 2314; cell reporter, cycloheximide protein synthesis inhibition counterscreen; in the data active = max response mostly above about 13%, no sharp cut-off; inactive = mostly below about 14%; note: read at 38.3 µM for the half of the compounds with a filed dose; 0% is about no effect
Pf growth 96h – P. falciparum growth inhibition at 96 hour, primary screen for plastid delayed-death inhibitors. P. falciparum luciferase reporter growth, 96 h. Potency, µM (top dose mostly 28.7 µM), for inactives: at the highest dose activity change, negative = inhibition, most hits filed as inhibitors. 6.9% of 320,000 active. AID 504834; note: potency is the fitted concentration of half-maximal effect; % is set by controls: 0 for no effect and ±100 for the full control effect
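Readout is luminescence from an integrated firefly luciferase in P. falciparum. Red cells, 2% hematocrit and 0.05% parasitemia final, were cultured with compound through two parasite generations (96 hours) at 37 C, 5% CO2.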
HCMV antiviral – inhibitors of human cytomegalovirus. activity change, negative = inhibition, % at 57.5 µM. 4.5% of 410,000 active. HFF cells, HCMV-luciferase reporter, 72 h; stronger effect = lower value; in the data active = activity change below about -60%; inconclusive = no clear call, values can overlap the other calls; inactive = above about -39%; note: % is set by controls: 0 for no effect and ±100 for the full control effect
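Steps: HFFs plated, 16 h 37C; compounds added; HCMV-luciferase added to MOI 1 PFU/cell; 72 h 37C; OneGlo reagent, 5 min room temperature; luminescence read, normalized to controls.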
An asterisk follows results filed as active; ? = inconclusive; nt = no result given; [ ] = remark or other dose. Unless noted, calls come from the whole dose curve; as a rule, active = well fitted inhibition curve with a large enough effect; inconclusive = small, poorly fitted or top-dose-only effect, or another doubt; inactive = no such curve, though single readings can be large or run the other way.

SMILES	Pf growth 48h	Shiga inhibitor	CHX counter	Pf growth 96h	HCMV antiviral
Cc1ccc(NC(=O)Nc2cnc3ccccc3c2)cc1	?	45.0*	30.5*	23.0%	25.7
Cc1ccccc1-c1cc2nc(NCCN3CCCC3)n(C)c(=O)c2s1	nt	nt	nt	nt	13.9
C/C(=N\NC(=O)c1cccnc1)c1c(O)cc(C)oc1=O	22.1%	34.0*	21.0*	12.9%	-12.3
S=C(Nc1ccc(Cl)cc1)N(CCCN1CCOCC1)Cc1ccco1	7.8%	-5.7	-1.7	0.0%	24.8
O=C(NCC(c1cccnc1)N1CCc2ccccc2C1)C(=O)Nc1ccccc1F (centres undefined)	nt	nt	nt	nt	14.3
Cc1[nH][nH]c(=O)c1C(c1c(C)[nH][nH]c1=O)c1cn(C)c2ccccc12	10.4µM*	9.9	6.1	15.1%	-14.4
COc1ccc(CCN2CCC(Nc3nc4ccccc4n3Cc3ccc(F)cc3)CC2)cc1	0.522µM*	-16.6	-5.6	0.738µM*	nt
COc1cc(NC(=O)CSc2nccn2C)cc(OC)c1OC	nt	nt	nt	nt	11.9
CC(=NC1CCCCC1)C1=C(O)c2ccccc2C1=O	nt	49.7	46.1*	?	50.2
CC1CCCCN1C(=O)CSc1nnc2c(n1)[nH]c1ccccc12 (centres undefined)	1.65µM*	1.2	-1.7	11.7µM*	43.8
Nc1nc(N2C(=O)C3CC=CCC3C2=O)nn1-c1ccccc1 (centres undefined)	?	-2.4	-2.1	2.94µM*	-27.6
NC1=NC2(CCCCC2)N(c2ccc(F)cc2)C(N)=N1	13.1µM*	5.0	-4.5	-2.8%	6.4
Cc1cccc(C(=O)NC2CCN(S(=O)(=O)c3cccc(F)c3)CC2)c1	nt	nt	nt	nt	-60.4*
CCOC(=O)c1csc(NC(=O)CC2CCCC2)n1	17.9%	32.1*	25.0*	-5.8%	13.4
CCc1ccc(OCC(=O)N/N=C(\C)c2ccc3c(c2)OCCO3)cc1	-3.6%	-10.2	13.0*	24.4%	-36.4
CC(=O)Nc1sc(C)c(C)c1C(=O)OCC(=O)Nc1ccccc1C(F)(F)F	nt	nt	nt	nt	-6.1
CCCCCNCc1cccn1C	-0.8%	-14.5	5.1	nt	17.9
CC(C)(C)OC(=O)N1CCC(c2c(C(=O)N3CCN(C(=O)c4ccco4)CC3)cnn2-c2ccc(F)cc2F)CC1	9.28µM*	14.3	-2.4	49.7%	-13.4
Cc1cc(=O)oc2c3c(cc(OCC(=O)NCC(=O)N[C@H](C(=O)O)C(C)C)c12)OC(C)(C)CC3	-4.3%	10.3	-2.2	1.0%	22.4
COc1cccc(N2C(=O)C(CC(=O)Nc3cccc(F)c3)N(C3CCCC3)C2=O)c1 (centres undefined)	nt	nt	nt	nt	2.5
CCCn1nnc(NC(=O)c2ccc(Cl)cc2Cl)n1	188.8%	112.9*	45.0*	?	112.0
COc1cc(NC(=O)CSc2ccc(-c3sc(-c4ccccc4)nc3C)nn2)cc(OC)c1	nt	nt	nt	nt	14.5
COC(=O)C(Cc1ccccc1)NC(=O)C(N)CC(=O)O (centres undefined)	-0.2%	nt	nt	-0.5%	nt
O=[N+]([O-])c1ccc2nc(-c3ccccc3[N+](=O)[O-])[nH]c2c1	53.5%	37.4	26.3*	?	73.4
O=C(Nc1cc([N+](=O)[O-])ccc1N1CCCC1)c1cccs1	?	7.5	-2.8	13.1µM*	-5.8
SMILES	Pf growth 48h	Shiga inhibitor	CHX counter	Pf growth 96h	HCMV antiviral
CCOC(=O)C1=C(C)NC(C)=C(C(=O)OC)C1c1ccco1 (centres undefined)	?	11.5	1.8	13.1µM*	35.4
O=C1CCN(C(=O)/C=C/c2ccccc2)c2ccccc21	45.5%	41.2*	28.0*	?	-27.4
COc1cccc(CN2CC(C(=O)NCCC3=CCCCC3)CCC2=O)c1 (centres undefined)	0.0%	17.5	19.3	14.6%	-36.8
CS(=O)(=O)c1ccc2nc(NC(=O)c3cccc(NS(=O)(=O)c4ccc(F)c(F)c4)c3)sc2c1	40.6%	35.4	18.6*	3.9%	64.8
CC(C)CNC(=O)CSc1ccc(S(=O)(=O)N(C)C2CCCCC2)cn1	9.28µM*	nt	nt	-13.4%	-12.4
CCN(C(=O)c1cc(OC)c(OC)c(OC)c1)C1CCCCC1	nt	nt	nt	nt	-18.3
COc1ccc(-n2nc(C(=O)NCC(=O)N3CCCCCC3)c3ccccc3c2=O)c(OC)c1	-10.5%	55.2	16.1*	?	48.1
Cc1ccc(-c2ocnc2C(=O)Nc2nc(C)cs2)cc1	112.6%	nt	72.3*	-86.0%	59.0
NC(=O)N/N=C/c1cn(-c2ccccc2)nc1-c1ccccc1	-50.6%	59.9*	30.7*	?	144.9
COc1ccc(Nc2nc3ccccc3nc2NS(=O)(=O)c2ccc(C)cc2)c(OC)c1	nt	nt	nt	nt	1.2
CCOc1ccc(Nc2nc(C)c(NC(=O)c3cccc(F)c3)c(Nc3ccc(OCC)cc3)n2)cc1	nt	nt	nt	nt	0.9
O=C(Cn1cc(S(=O)(=O)c2ccc(F)cc2)c(=O)c2cc3c(cc21)OCO3)Nc1ccccc1	nt	nt	nt	nt	-26.7
N#Cc1nc(-c2ccco2)oc1NCCN1CCOCC1	7.4%	-9.2	-0.3	-5.2%[5.75 µM]	20.3
O=C(CSc1ccccn1)Nc1ccc2c(c1)CCC2	99.4%	nt	nt	66.5%	-26.1
Cc1cc(NC(=O)c2cc(-c3ccccc3C)nc3ccccc23)no1	?	-4.2	-1.3	?	-74.4*
c1ccc(CCNc2nc(-c3ccccc3)cs2)cc1	nt	nt	nt	nt	48.0
Cc1cc(SCC(N)=O)nc(SCC(=O)c2ccccc2)n1	20.7%	13.6	7.3	18.9%	28.1
Cc1cnc(NC(=O)Cc2ccccc2Cl)s1	-9.2%	17.1	0.3	-18.6%	-21.5
O=C(NCc1cccnc1)C(=O)c1c[nH]c2ccccc12	10.3%	-2.9	-3.2	9.5%	-2.3
Cc1ccsc1C(=O)N1CCN(S(=O)(=O)c2cccc(F)c2)CC1	-5.0%	nt	nt	7.9%	-10.5
COc1ccc(-n2nc(C(=O)NCC(=O)N3CCOCC3)c3ccccc3c2=O)c(OC)c1	10.3%	15.9	2.5	-2.5%	22.7
CC(C)C[C@H]1CNC(=S)N1CC1CCN(CCCC2CCCC2)CC1	nt	nt	nt	nt	-16.4
c1ccc(-n2cnnc2SCc2nc3ccccc3s2)cc1	nt	61.0*	59.6*	100.0%	91.7
COc1cc(C(=O)NCCC2=CCCCC2)ccc1OCc1c(C)noc1C	?	nt	nt	?	65.2
Cc1ccc(-c2cc(C(=O)O)c3ccccc3n2)c(C)c1	-5.9%	5.1	17.7*	18.9%	8.1
COc1cc(C(=O)NC2CCCCCCC2)cc(OC)c1OC	nt	nt	nt	nt	1.5
